# Test results taken from PubChem BioAssay (NCATS).
# Results filed as inconclusive are left out. Calls of active or inactive are those of the source. The call rests on the fitted dose curve; in most records, active means well fitted cell-killing curve with a large enough effect; inconclusive means small, poorly fitted or top-dose-only effect, or effect the other way; inactive means flat fitted curve, though single readings scatter.
# Tested on: PA-1
# Assay: Primary qHTS to identify gynecologic anti-cancer compounds using libraries of approved drugs and bioactive compounds (AID 1345084); further: nearly all actives have a fitted effect of over 55% in size
# Conditions: Gynecologic cancer cell panel viability, ATPlite luminescence, 48 h; series mostly up to 57.5 µM; activity change, negative = cytotoxicity: at the top concentration
# Procedure, shortened: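 In this quantitative HTS, cell killing is estimated from loss of ATP-dependent luciferase light. Cells see five compound concentrations over a 48 h exposure.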
# On the % scale 0 is the no-effect control and ±100 the full control effect; potency means the concentration at half of the fitted maximal effect.
SMILES,"activity change, negative = cytotoxicity",Potency
C/C=C(\C)C(=O)O[C@H]1[C@H](OC(C)=O)[C@]2(CO)[C@H](O)[C@H](O)[C@]3(C)C(=CCC4[C@@]5(C)CC[C@H](O[C@@H]6O[C@H](C(=O)O)[C@@H](O)[C@H](O[C@@H]7OC[C@H](O)[C@H](O[C@@H]8OC[C@H](O)[C@H](O)[C@H]8O)[C@H]7O)[C@H]6O[C@@H]6O[C@H](CO)[C@@H](O)[C@H](O)[C@H]6O)C(C)(C)C5CC[C@]43C)[C@@H]2CC1(C)C (stereo partly specified),-1.59% [at 6.55 µM] (inactive),
C[C@]12CC[C@@H](O)C[C@H]1CC[C@@H]1[C@@H]2CC[C@]2(C)C(=O)CC[C@@H]12,-7.34% (inactive),
Clc1ccc(OCC2=NCCN2)cc1Cl,0.34% (inactive),
CC12CCC3C(CCC4(O)CC(O)CCC34C=O)C1(O)CCC2C1=CC(=O)OC1 (stereo unspecified),,1120 nM (active)
COC(=O)C12C(=O)C(C)(O)C(=O)C1(C)C(C)=CC1C34CCC(OC3=O)C(C)(CO)C4CCC12C (stereo unspecified),-4.38% [at 25.3 µM] (inactive),
CCN1C[C@]2(COC(=O)c3ccccc3N3C(=O)C[C@H](C)C3=O)CC[C@H](OC)[C@@]34[C@@H]5C[C@H]6[C@H](OC)[C@@H]5[C@](O)(C[C@@H]6OC)[C@](O)([C@@H](OC)[C@H]23)[C@@H]14,10.6% (inactive),
COC(=O)[C@@]12C(=O)C(C)C(=O)[C@]1(C)C(C)=C[C@H]1[C@]3(C=O)CC[C@H](OC(C)=O)C(C)(C)[C@H]3CC[C@@]12C (stereo partly specified),0.106% [at 25.3 µM] (inactive),
COC1=CC(=O)O[C@@H](CCc2ccccc2)C1,7.33% (inactive),
Cn1ncnc1COc1nn2c(-c3c(F)cccc3F)nnc2cc1C1CCC1,11.5% (inactive),
C=C[C@H]1[C@H](O[C@@H]2O[C@H](CO)[C@@H](O)[C@H](O)[C@H]2O)OC=C2C(=O)OCC[C@H]21,12.3% [at 38.5 µM] (inactive),
C=C(CO)C(=O)O[C@H]1C/C(C)=C/CC/C(CO)=C/[C@H]2OC(=O)C(=C)[C@H]12,7.76% [at 38.5 µM] (inactive),
CN(C(=O)Cc1ccccc1)C(CN1CCCC1)c1ccccc1 (stereo unspecified),2.38% (inactive),
C[C@@]1(C(=O)O)CC[C@]2(C)CC[C@]3(C)C4=CC(=O)c5cc(O)c(O)cc5[C@]4(C)CC[C@@]3(C)[C@@H]2C1,-3.48% [at 25.3 µM] (inactive),
CN1C(=O)N(c2ccc(C#N)c(C(F)(F)F)c2)C(=O)[C@]1(CO)c1ccccc1,0.0163% (inactive),
Clc1ccc(N2C[C@H]3CC[C@@H](C2)N3)nn1,18.4% (inactive),
OC1(c2ccc(Cl)cc2)c2ccccc2C2=NCCN21 (stereo unspecified),-3.08% (inactive),
COC1CC(=O)C23C(=O)NC(CC(C)C)C2C(C)=C(C)C(OO)C3/C=C(\C)CCC(O)C1O (stereo unspecified),1.1% [at 25.3 µM] (inactive),
CO[C@@H]1[C@H](O)[C@@H](O[C@@H]2C[C@H]3CC[C@@H]4C(CC[C@]5(C)[C@@H](C6=CC(=O)OC6)CC[C@]45O)[C@@]3(C)[C@H](O)C2)O[C@H](C)[C@@H]1O[C@@H]1O[C@H](CO)[C@@H](O)[C@H](O)[C@H]1O (stereo partly specified),,398 nM (active)

SMILES,"activity change, negative = cytotoxicity",Potency
OCCCCC#Cc1cncc(OC[C@@H]2CCN2)c1,-2.32% (inactive),
COC1CC(O[C@H]2CC[C@@]3(C)C(=CCC4C3C(O)[C@@H](O)[C@]3(C)[C@@H](C(C)=O)CC[C@]43O)C2)OC(C)C1OC1CC(OC)C(OC2OC(C)C(O)C(O)C2O)C(C)O1 (stereo partly specified),-3.19% [at 11.6 µM] (inactive),
N#C[C@@H](O[C@@H]1O[C@H](CO[C@@H]2O[C@H](CO)[C@@H](O)[C@H](O)[C@H]2O)[C@@H](O)[C@H](O)[C@H]1O)c1ccccc1,17.6% [at 25.3 µM] (inactive),
C=C(C)[C@H]1O[C@H]2CC[C@@]3(C)[C@@](O)(CC[C@H]4[C@@H]5OC(C)(C)[C@H]6C[C@@H]7C(=C)Cc8c(Cl)cc9[nH]c(c5c9c8[C@@]76O)[C@@]43C)[C@]23O[C@@H]3[C@H]1O,21.3% [at 25.3 µM] (inactive),
CCC(C)(C#N)O[C@@H]1O[C@H](CO)[C@@H](O)[C@H](O)[C@H]1O (stereo partly specified),7.97% (inactive),
O=C(N1CCOCC1)N1CCN(c2ccc(Cl)cc2)CC1,0.601% (inactive),
CN1CCCC1CCOC(c1cc2nccc(C(=O)O)c2[nH]1)c1ccccc1Cl (stereo unspecified),20.1% (inactive),
CCCCCCn1c(=O)c(C(=O)Nc2ccc(C(=O)OCCC)cc2)c(O)c2ccccc21,1.75% [at 11.6 µM] (inactive),
C=CC(C)(C)c1[nH]c2cccc3c2c1C[C@@H]1[C@@H]3[C@@H](OC(C)=O)[C@H](C)CN1C,8.22% [at 38.5 µM] (inactive),
CC1=C2C[C@H]3[C@@H](CC=C4C[C@@H](O)CC[C@@]43C)[C@@H]2CC[C@]12O[C@@H]1C[C@H](C)CN[C@H]1[C@H]2C,-5.56% (inactive),
CC1=CC2/C=C(\C)CCC(O)C3OC(C)(C)OC3CC(=O)OC23C(=O)NC(CC(C)C)C3C1C (stereo unspecified),10.1% [at 25.3 µM] (inactive),
CCN1C[C@]2(COC)[C@H](O)C[C@H](OC)[C@]34[C@@H]5C[C@]6(O)[C@H](OC(=O)c7ccccc7)[C@@H]5[C@@](O)([C@H]([C@H](OC)[C@H]23)[C@@H]14)[C@@H](O)[C@@H]6OC,11.4% [at 38.5 µM] (inactive),
CC(=O)O[C@H]1C[C@@H](OC(C)=O)C(C)(C)C2C[C@@H](O)[C@]3(C)C(CC[C@@]4(C)[C@H](C5=CC(=O)OC5O)C[C@H]5O[C@]543)[C@]21C (stereo partly specified),-3.79% [at 25.3 µM] (inactive),
COC1C(O)C(C)OC(OC2C(CO)O[C@@H](O[C@@H]3CC4CCC5C(CC[C@]6(C)[C@@H](C7=CC(=O)OC7)CC[C@]56O)[C@@]4(C)[C@H](O)C3)C(O)C2O)C1O (stereo partly specified),,2820 nM (active)
COC1CC(O[C@H]2CC[C@]3(C=O)C4CC[C@]5(C)[C@@H](C6=CC(=O)OC6)CC[C@]5(O)[C@@H]4CC[C@]3(O)C2)OC(C)C1O[C@@H]1O[C@H](CO)[C@@H](O)[C@H](O)[C@H]1O (stereo partly specified),,316 nM (active)
C[C@H]1C(=O)O[C@H]2[C@H](O)[C@]34C5OC(=O)[C@]3(O[C@@H]3OC(=O)[C@H](O)C34[C@H](C(C)(C)C)[C@H]5O)C12O (stereo partly specified),-0.636% [at 25.3 µM] (inactive),
CC(CCc1ccc(O)cc1)O[C@@H]1O[C@H](CO[C@H]2OC[C@](O)(CO)[C@H]2O)[C@@H](O)[C@H](O)[C@H]1O (stereo partly specified),4.04% [at 25.3 µM] (inactive),
C[C@@](O)(COc1ccc(C#N)cc1)C(=O)Nc1ccc(C#N)c(C(F)(F)F)c1,0.506% (inactive),
